KCNQ2 block – blocks the rat KCNQ2 potassium channel; O88943; CHO-K1 KCNQ2, FluxOR thallium flux, 20 min; hits give low values; B-score at 10 µM; 1.1% of 310,000 active; AID 2156;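 active = fluorescence ratio B-score at most minus 3 library SDs, with starting brightness B-score within 2 library SDs, cut at about -5.5 in these data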
KCNQ2 enhance – potentiators of rat KCNQ2 potassium channel; CHO-K1 KCNQ2, FluxOR thallium flux fluorescence; hits give high values; B-score at 10 µM; O88943; 0.54% of 310,000 active;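 active = fluorescence ratio B-score at least 3 SD of library B-scores, with initial fluorescence B-score within 3 of them, cut at about 5.3 in these data; same plate scores as AID 2156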;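 also: B-score of peak minus minimum over baseline fluorescence ratio after K+ and Tl+ stimulus; positive B-score means potentiation of KCNQ2 with more thallium influx and brighter signal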
KCNQ2 inh conf – confirmation of rat KCNQ2 potassium channel inhibitors; shares compounds with KCNQ2 block; KCNQ2-expressing cells, thallium flux, inhibition; hits give low values; activity change, negative = inhibition, % at 10 µM; 57% of 1,000 active; AID 493025
KCNQ1 spec – KCNQ2 inhibitor that also affects human KCNQ1 channel; shares compounds with KCNQ2 block; KCNQ1-expressing cells, FluxOR thallium flux fluorescence; hits give low values; activity change, negative = inhibition, % at 10 µM; 15% of 1,000 active; AID 493026;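 active = activity change at least 3 SD of negative controls below their mean in both duplicate wells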;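 also: CHO cells stably transfected with KCNQ1 and depolarized by potassium stimulus; peak minus minimum fluorescence over baseline after thallium addition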
Target sequence (P51787 whole entry, looked up): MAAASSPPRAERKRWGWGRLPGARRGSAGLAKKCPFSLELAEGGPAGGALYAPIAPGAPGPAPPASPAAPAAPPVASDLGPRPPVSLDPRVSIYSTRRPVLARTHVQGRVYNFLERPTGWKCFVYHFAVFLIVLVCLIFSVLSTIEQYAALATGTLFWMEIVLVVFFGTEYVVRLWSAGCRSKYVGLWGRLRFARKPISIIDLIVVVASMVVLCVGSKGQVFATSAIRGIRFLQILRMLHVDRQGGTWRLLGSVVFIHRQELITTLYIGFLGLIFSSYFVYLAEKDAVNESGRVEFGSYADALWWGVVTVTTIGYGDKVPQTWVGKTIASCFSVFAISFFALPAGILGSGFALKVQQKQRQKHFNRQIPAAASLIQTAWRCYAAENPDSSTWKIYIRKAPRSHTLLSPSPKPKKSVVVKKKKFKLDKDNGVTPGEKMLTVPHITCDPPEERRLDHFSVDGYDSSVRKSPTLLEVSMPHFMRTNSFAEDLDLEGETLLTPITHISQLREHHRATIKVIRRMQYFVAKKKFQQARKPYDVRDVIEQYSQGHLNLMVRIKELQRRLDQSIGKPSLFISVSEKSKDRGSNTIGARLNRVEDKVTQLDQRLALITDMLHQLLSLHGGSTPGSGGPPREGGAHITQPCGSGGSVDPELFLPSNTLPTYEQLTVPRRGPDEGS
CHO parental ctr – counter-screen for KCNQ2 inhibitors: effect in parental CHO cells | shares compounds with KCNQ2 block | thallium flux counter-screen; hits give low values | activity change, % at 10 µM | 14% of 1,000 active
KCNQ2 inh confirm – rat KCNQ2 inhibition confirmed by electrophysiology; shares compounds with KCNQ2 block; KCNQ2-expressing cells, automated patch clamp current; calls only at 10 µM; 49% of 550 active; AID 588531
Each line names hits and unclear results; the compound was inactive in the other large screens (follow-up assays come after a bar, where shown). The list is not random: actives were taken first. Their share in the collection is about 1.6%. Unless noted, no rule for the calls is given here.

S=C(NCc1ccccc1)NCc1cccc(Cl)c1	none (no result: KCNQ2 enhance)
CCN(CC)S(=O)(=O)c1ccc(N2CCOCC2)c(NC(=S)NC(=O)c2ccco2)c1	KCNQ2 block -7.3 | KCNQ2 inh conf -34% | KCNQ1 spec inactive | CHO parental ctr inactive | KCNQ2 inh confirm active
CCOC(=O)Cn1c(CCC(=O)O)ccc1-c1ccc(F)cc1	KCNQ2 block -9.3 | KCNQ2 inh conf inactive | KCNQ1 spec inactive | CHO parental ctr inactive
COc1ccc(C(=O)OC2CCN(c3ncc(C(F)(F)F)cc3Cl)CC2)cc1	KCNQ2 block -8.7 | KCNQ2 inh conf inactive | KCNQ1 spec inactive | CHO parental ctr inactive
COc1ccc(N2CCN(S(=O)(=O)CCNC(=O)c3ccc(Br)o3)CC2)cc1	none
Cc1cccc(OCC(=O)NCCCNC(=O)c2ccc(C)nc2)c1	none
COc1ccc(C(=O)NC(=S)Nc2ccccc2N2CCOCC2)cc1Br	none (no result: KCNQ2 enhance)
O=[N+]([O-])c1cc(Cl)ccc1N1CCCCC1	none
CN(C)c1ccc(C(=O)Nc2nc3c(s2)CCCC3)cc1	none (no result: KCNQ2 enhance)
O=C(CN1CCCCCC1)N/N=C/c1cccc(Cl)c1Cl	none (no result: KCNQ2 enhance)
COc1cc(/C=C2\SC(=Nc3ccccc3)N(CCc3c[nH]c4ccccc34)C2=O)ccc1OC(C)C(=O)O (configuration not stated)	none (no result: KCNQ2 enhance)
CC(OC(=O)CN1C(=O)NC2(CCCC2)C1=O)C(=O)Nc1cccc(Cl)c1 (configuration not stated)	none
CCN(C(=O)C1CC1)C1CCS(=O)(=O)C1 (configuration not stated)	none
Cc1ccc(-n2cccc2/C=C2/C(=N)N3C(=NC2=O)SN=C3S(C)(=O)=O)cc1	none (no result: KCNQ2 enhance)
COC(=O)C(Cc1ccccc1)P(=O)(c1ccccc1)c1ccccc1 (configuration not stated)	none
CCc1ccc(-c2nc(CN3CCC(C(=O)NCCN(CC)c4ccccc4)CC3)c(C)o2)cc1	KCNQ2 block -6.52
COCCCNCCCOc1ccc(Cl)cc1Br	none (no result: KCNQ2 enhance)
CCN(C(=O)COC(=O)CNS(=O)(=O)c1ccc(SC)c([N+](=O)[O-])c1)C1CCCCC1	none
O=C(NC12CC3CC(CC(C3)C1)C2)N(Cc1ccccc1)Cc1ccncc1	KCNQ2 block -11 | KCNQ2 inh conf -34% | KCNQ1 spec inactive | CHO parental ctr inactive | KCNQ2 inh confirm active
C=C(C)C1CC=C(C)/C(=N/NC(=O)COc2cccc3ccccc23)C1 (configuration not stated)	KCNQ2 block -9.2 | KCNQ2 inh conf inactive | KCNQ1 spec inactive | CHO parental ctr inactive
Cc1ccc(S(=O)(=O)/N=C(\Sc2ccccc2)c2ccccc2)cc1	none (no result: KCNQ2 enhance)
Cc1cccc(-c2nnc(SCc3ccc(C#N)cc3)n2Cc2ccco2)c1	KCNQ2 block -8.81 | KCNQ2 inh conf -26.0% | KCNQ1 spec inactive | CHO parental ctr inactive
CCCCc1ccc(NS(=O)(=O)c2cccs2)cc1	KCNQ2 block -5.9
Cc1cc(C)n(-c2nc3ccccc3c(=O)n2OCc2ccc(Cl)cc2)n1	KCNQ2 block -7.63 | KCNQ2 inh conf inactive | KCNQ1 spec inactive | CHO parental ctr inactive
O=C(NC(=S)Nc1cc(S(=O)(=O)N2CCOCC2)ccc1N1CCOCC1)c1ccco1	none (no result: KCNQ2 enhance)
CC1(C)Cc2c(sc(NC(=O)C(=O)N3CCOCC3)c2C(N)=O)CO1	none (no result: KCNQ2 enhance)
COc1cc(/C=C/C(=O)OCC(=O)c2c(N)n(C)c(=O)n(C)c2=O)ccc1OCC#N	none
COc1ccc(Cl)cc1NC(=O)C(C)N(C)Cc1ccc(C(F)(F)F)cc1 (configuration not stated)	KCNQ2 block -6.8 | KCNQ2 inh conf -45% | KCNQ1 spec -52% | CHO parental ctr -39% | KCNQ2 inh confirm inactive
CCN1C(C(=O)c2ccccc2)=C(Nc2ccccc2C)c2ccccc2S1(=O)=O	KCNQ2 block -6.9 | KCNQ2 inh conf -34% | KCNQ1 spec -27% | CHO parental ctr inactive | KCNQ2 inh confirm inactive
COc1ccc(OCCNC(=S)Nc2cccc3ccccc23)cc1	KCNQ2 block -6.2
CC(=O)c1sc(NC(=O)CSC(C)C(=O)Nc2cc(C)on2)nc1-c1ccccc1 (configuration not stated)	none
Cc1ccc(CNC(=O)C2CCN(c3nnc(N4CCCC4=O)s3)CC2)cc1	none (no result: KCNQ2 enhance)
CCN(CC(=O)NCc1ccc(F)cc1)C(=O)CN1CCN(c2cc(Cl)ccc2C)CC1	KCNQ2 block -9.5 | KCNQ2 inh conf -26% | KCNQ1 spec inactive | CHO parental ctr inactive | KCNQ2 inh confirm active
Cc1cccc(Oc2cc(NC(=O)c3ccccc3)cc([N+](=O)[O-])c2)c1	KCNQ2 block -7.3 | KCNQ2 inh conf inactive | KCNQ1 spec inactive | CHO parental ctr inactive
O=S(=O)(c1ccc2ccccc2c1)N(CC(O)COCc1ccco1)c1ccccc1 (configuration not stated)	KCNQ2 block -8.87 | KCNQ2 inh conf -19.5% | KCNQ1 spec inactive | CHO parental ctr inactive | KCNQ2 inh confirm active
COc1ccc(OCC(O)CN2CCc3ccccc3C2)cc1 (configuration not stated)	none
COc1ccc(NC(=O)c2c3c(nc4ccccc24)CCN(Cc2ccccc2)C3)c(OC)c1	KCNQ2 block -11 | KCNQ2 inh conf inactive | KCNQ1 spec inactive | CHO parental ctr inactive
O=C1c2ccccc2C(O)N1Cc1cccs1 (configuration not stated)	none (no result: KCNQ2 enhance)
O=C(O)Cn1nnc(COc2ccccc2)n1	none (no result: KCNQ2 enhance)
COc1ccc2ccn(S(=O)(=O)c3ccccc3)c2c1	none (no result: KCNQ2 enhance)
CC1(C)CC(NC(=O)c2ccccn2)CC(C)(C)N1O	none
COCCNC(=O)C(OC(=O)CC1Sc2ccccc2NC1=O)c1ccccc1 (configuration not stated)	none
COc1ccc(/C=N/NC(=O)c2nc(-c3ccccc3)cc(-c3ccccc3)n2)cc1OC	none (no result: KCNQ2 enhance)
Cc1cccc(C(CC(=O)NCc2ccco2)c2ccccc2)c1O (configuration not stated)	none
COc1ccccc1N1CCN(C(=O)c2ccc3[nH]c(C)c(C)c3c2)CC1	none (no result: KCNQ2 enhance)
Clc1ccc(-c2csc(-c3cccnc3)n2)s1	none (no result: KCNQ2 enhance)
CCOC(=O)c1cnc(-n2nc(C)cc2C)nc1NC1CCCCC1	KCNQ2 block -8.9 | KCNQ2 inh conf -33% | KCNQ1 spec inactive | CHO parental ctr inactive | KCNQ2 inh confirm active
CC(C)c1ccc(C(=O)N(c2ccccn2)C(C)c2ccco2)cc1 (configuration not stated)	none (no result: KCNQ2 enhance)
O=S(=O)(/N=C(\Sc1ccccc1)c1ccccc1)c1ccc(Cl)cc1	KCNQ2 block -6.9 | KCNQ2 inh conf inactive | KCNQ1 spec inactive | CHO parental ctr inactive
Cc1c(C(=O)N(Cc2nccn2C)C(C)C)oc2c(F)cccc12	none
OC(c1ccccc1)c1nccc2ccccc12 (configuration not stated)	none (no result: KCNQ2 enhance)
